Assay results taken from PubChem BioAssay AID1159580 (chemical genetic matrix, 2015).
Screen size: about 5,500 compounds; about 2,000 (36%) were called active. Roughly 18% stayed inconclusive and do not appear here. No stated cut-off is given here; in the data, active means normalized growth mostly below about 0.91 (no sharp cut-off); inconclusive means no clear call, values can overlap the other calls; inactive means mostly above about 0.92. Some of the results follow.

Experiment: chemical genetic growth profiling, strain panel (AID 1159580);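 further: tested at 20 µM; growth read once vehicle control cultures reached saturation at 30 °C; 1 = growth at the plate median or of vehicle wells; lower values mean less growth of the strain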
Settings: S. cerevisiae deletion strains, growth OD

Measured: normalized growth

C#C[C@]1(OC(C)=O)CCC2C3CCC4=C/C(=N\O)CCC4C3CC[C@@]21CC (stereo not given in full)
inactive: locus YAL026C, strain drs2, active compounds read low 0.921 | locus YBR171W, strain sec66, active compounds read low 0.944 | locus YCL061C, strain MRC1, active compounds read low 0.94 | locus YCL069W, strain vba3, active compounds read low 0.984 | locus YDR001C, strain nth1, active compounds read low 0.998 | locus YDR334W, strain swr1, active compounds read low 1 | locus YEL037C, strain rad23, active compounds read low 0.993 | locus YEL061C, strain CIN8 (second series), active compounds read low 0.996 | locus YER111C, strain swi4, active compounds read low 1.01 | locus YGL227W, strain vid30, active compounds read low 0.97 | locus YJL092W, strain hpr5, active compounds read low 0.941 | locus YJL115W, strain asf1, active compounds read low 1.01 | locus YJL154C, strain vps35, active compounds read low 0.994 | locus YJR066W, strain TOR1, active compounds read low 0.863 | locus YKR026C, strain gcn3, active compounds read low 0.99 | locus YKR091W, strain srl3, active compounds read low 0.941 | locus YLR357W, strain rsc2, active compounds read low 0.937 | locus YLR384C, strain iki3, active compounds read low 1.01 | locus YMR129W, active compounds read low 0.986 | locus YNL183C, strain NPR1, active compounds read low 0.84 | locus YNL248C, strain rpa49, active compounds read low 0.996 | locus YNL322C, strain KRE1 (second series), active compounds read low 1.01 | locus YNR049C, strain mso1, active compounds read low 0.987 | locus YOR080W, strain dia2, active compounds read low 0.917
active: locus YAL021C, strain ccr4, active compounds read low 0.823 | locus YAL030W, strain snc1, active compounds read low 0.582 | locus YBL061C, strain skt5, active compounds read low 0.514 | locus YBR009C, strain hhf1, active compounds read low 0.403 | locus YBR023C, strain chs3, active compounds read low 0.612 | locus YBR231C, strain swc5, active compounds read low 0.333 | locus YBR279W, strain paf1, active compounds read low 0.879 | locus YCL011C, strain gbp2, active compounds read low 0.476 | locus YCL016C, strain dcc1, active compounds read low 0.77 | locus YCR088W, strain abp1, active compounds read low 0.898 | locus YDL005C, strain med2, active compounds read low 0.41 | locus YDL040C, strain nat1, active compounds read low 0.726 | locus YDR069C, strain doa4, active compounds read low 0.367 | locus YDR137W, strain rgp1, active compounds read low 0.242 | locus YDR159W, strain sac3, active compounds read low 0.267 | locus YDR195W, strain ref2 0.269 | locus YDR297W, strain sur2, active compounds read low 0.716 | locus YDR335W, strain msn5, active compounds read low 0.866 | locus YDR392W, strain spt3, active compounds read low 0.193 | locus YEL003W, strain gim4, active compounds read low 0.759 | locus YER015W, strain faa2, active compounds read low 0.918 | locus YER016W, strain bim1, active compounds read low 0.599 | locus YER155C, strain BEM2 (second series), active compounds read low 0.737 | locus YFR010W, strain ubp6, active compounds read low 0.761 | locus YGL167C, strain pmr1, active compounds read low 0.682 | locus YGL173C, strain kem1, active compounds read low 0.817 | locus YGL240W, strain doc1, active compounds read low 0.782 | locus YGL253W, strain hxk2, active compounds read low 0.71 | locus YHR013C, strain ard1, active compounds read low 0.315 | locus YHR027C, strain rpn1, active compounds read low 0.725 | locus YHR030C, strain SLT2, active compounds read low 0.671 | locus YHR079C, strain IRE1, active compounds read low 0.707 | locus YHR142W, strain chs7, active compounds read low 0.776 | locus YJL095W, strain BCK1 (second series), active compounds read low 0.503 | locus YJL095W, strain BCK1, active compounds read low 0.605 | locus YJL129C, strain trk1, active compounds read low 0.56 | locus YJL164C, strain tpk1, active compounds read low 0.469 | locus YJL166W, strain qcr8, active compounds read low 0.344 | locus YJL187C, strain SWE1, active compounds read low 0.582 | locus YKL160W, strain elf1, active compounds read low 0.495 | locus YLL001W, strain dnm1, active compounds read low 0.826 | locus YLL026W, active compounds read low 0.461 | locus YLL041C, strain sdh2, active compounds read low 0.775 | locus YLR027C, strain aat2, active compounds read low 0.513 | locus YLR113W, strain HOG1, active compounds read low 0.305 | locus YLR221C, strain rsa3, active compounds read low 0.638 | locus YLR258W, strain gsy2, active compounds read low 0.495 | locus YLR262C, strain YPT6 (second series), active compounds read low 0.18 | locus YLR320W, strain mms22, active compounds read low 0.558 | locus YLR342W, strain FKS1, active compounds read low 0.518 | locus YLR370C, strain arc18, active compounds read low 0.785 | locus YML120C, strain ndi1, active compounds read low 0.471 | locus YMR058W, strain fet3, active compounds read low 0.89 | locus YMR125W, strain sto1, active compounds read low 0.884 | locus YMR205C, strain PFK2, active compounds read low 0.358 | locus YMR231W, strain pep5, active compounds read low 0.45 | locus YNL071W, strain lat1, active compounds read low 0.476 | locus YNL209W, strain ssb2, active compounds read low 0.846 | locus YOR001W, strain rrp6, active compounds read low 0.767 | locus YOR070C, strain gyp1, active compounds read low 0.394 | locus YOR083W, strain WHI5, active compounds read low 0.619 | locus YOR106W, strain vam3, active compounds read low 0.281 | locus YOR231W, strain MKK1, active compounds read low 0.673 | locus YOR265W, strain rbl2, active compounds read low 0.668 | locus YOR270C, strain vph1, active compounds read low 0.512 | locus YOR290C, strain snf2, active compounds read low 0.563 | locus YPL051W, strain arl3, active compounds read low 0.456 | locus YPL078C, strain atp4, active compounds read low 0.835 | locus YPL106C, strain sse1, active compounds read low 0.824 | locus YPL240C, strain hsp82, active compounds read low 0.604 | locus YPL256C, strain CLN2, active compounds read low 0.752
